From the supplement of paper PMC11732987, “Enantioselective OTUD7B fragment discovery through chemoproteomics screening and high-throughput optimisation” (Communications Chemistry, 2025)

What was measured:
Assay in all cases: log2 ratio of Biotin-Ahx-Ub-VS probe labelling (fragment/DMSO); higher = less target engagement (more negative = stronger competition), active = hit call of the paper (q ≤ 0.05, log2 ratio ≤ -1)
Details in all cases: compound concentration: 200 uM; treatment time: 3 h
USP19 = biological target: T1, USP19 (UniProt O94966)
T1 sequence (whole entry): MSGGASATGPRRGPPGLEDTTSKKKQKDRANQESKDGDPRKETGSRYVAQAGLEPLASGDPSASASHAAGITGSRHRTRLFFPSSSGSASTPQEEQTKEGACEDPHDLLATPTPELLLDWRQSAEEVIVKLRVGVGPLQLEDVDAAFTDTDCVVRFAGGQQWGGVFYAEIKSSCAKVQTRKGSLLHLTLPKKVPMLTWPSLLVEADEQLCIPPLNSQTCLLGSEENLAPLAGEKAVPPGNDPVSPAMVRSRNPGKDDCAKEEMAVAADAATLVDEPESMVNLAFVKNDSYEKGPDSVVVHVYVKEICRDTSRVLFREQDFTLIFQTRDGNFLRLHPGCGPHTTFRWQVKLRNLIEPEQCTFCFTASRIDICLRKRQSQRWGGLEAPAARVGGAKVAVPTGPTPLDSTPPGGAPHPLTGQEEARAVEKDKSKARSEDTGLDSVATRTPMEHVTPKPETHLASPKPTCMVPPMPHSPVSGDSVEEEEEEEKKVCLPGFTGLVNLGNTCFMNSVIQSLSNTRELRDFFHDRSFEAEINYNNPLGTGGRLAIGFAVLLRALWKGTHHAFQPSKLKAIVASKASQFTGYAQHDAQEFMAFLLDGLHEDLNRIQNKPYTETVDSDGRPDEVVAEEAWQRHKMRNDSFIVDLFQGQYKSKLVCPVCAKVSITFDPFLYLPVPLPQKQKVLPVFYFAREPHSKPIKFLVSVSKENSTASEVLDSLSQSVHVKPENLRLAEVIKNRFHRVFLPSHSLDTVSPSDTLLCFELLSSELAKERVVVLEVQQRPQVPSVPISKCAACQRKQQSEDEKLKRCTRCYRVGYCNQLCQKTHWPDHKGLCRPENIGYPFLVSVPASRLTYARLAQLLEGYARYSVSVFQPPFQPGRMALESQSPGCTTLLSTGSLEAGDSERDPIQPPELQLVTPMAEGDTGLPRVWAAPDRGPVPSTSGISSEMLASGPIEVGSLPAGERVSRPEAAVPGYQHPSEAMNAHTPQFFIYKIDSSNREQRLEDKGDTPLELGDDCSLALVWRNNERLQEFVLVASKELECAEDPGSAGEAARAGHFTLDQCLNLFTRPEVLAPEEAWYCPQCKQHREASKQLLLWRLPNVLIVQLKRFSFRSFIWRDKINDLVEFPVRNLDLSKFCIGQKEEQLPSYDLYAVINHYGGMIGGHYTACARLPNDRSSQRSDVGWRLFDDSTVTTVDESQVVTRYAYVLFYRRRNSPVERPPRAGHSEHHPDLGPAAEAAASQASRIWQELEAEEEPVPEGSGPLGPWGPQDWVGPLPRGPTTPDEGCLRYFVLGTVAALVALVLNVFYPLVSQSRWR
Method in brief: (§1)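 Average log2 ratios of fragment over vehicle were obtained by unpaired t-test from global-median-normalised Spectronaut label-free quantities. Proteins with ≥2 unique peptides were included. HEK293T lysate (495 µg per sample) was treated in triplicate with fragment at 200 µM or vehicle for 3 h, then with Biotin-Ahx-Ub-VS at 0.5 µM final for 1 h, and labelled DUBs were NeutrAvidin-enriched and run by diaPASEF LC-MS/MS.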

USP22 = biological target: T2, USP22 (UniProt Q9UPT9)
T2 sequence (whole entry): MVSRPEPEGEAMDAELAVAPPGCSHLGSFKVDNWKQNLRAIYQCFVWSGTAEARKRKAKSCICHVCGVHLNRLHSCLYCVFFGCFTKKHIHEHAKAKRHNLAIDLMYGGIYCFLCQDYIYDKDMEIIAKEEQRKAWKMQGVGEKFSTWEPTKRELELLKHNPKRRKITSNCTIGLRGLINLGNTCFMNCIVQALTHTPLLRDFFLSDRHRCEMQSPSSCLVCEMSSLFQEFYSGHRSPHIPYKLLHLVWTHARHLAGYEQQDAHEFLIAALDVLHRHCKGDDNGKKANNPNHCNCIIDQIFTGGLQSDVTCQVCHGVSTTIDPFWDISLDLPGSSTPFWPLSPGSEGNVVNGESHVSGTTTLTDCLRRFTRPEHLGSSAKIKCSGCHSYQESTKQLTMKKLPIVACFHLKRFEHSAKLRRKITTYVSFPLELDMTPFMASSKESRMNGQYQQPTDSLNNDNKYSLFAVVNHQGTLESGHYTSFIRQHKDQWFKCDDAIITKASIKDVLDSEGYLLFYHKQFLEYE
Method in brief: as §1

USP24 = USP24 (UniProt Q9UPU5)
Method in brief: as §1

USP25 = biological target: T3, USP25 (UniProt Q9UHP3)
T3 sequence (whole entry): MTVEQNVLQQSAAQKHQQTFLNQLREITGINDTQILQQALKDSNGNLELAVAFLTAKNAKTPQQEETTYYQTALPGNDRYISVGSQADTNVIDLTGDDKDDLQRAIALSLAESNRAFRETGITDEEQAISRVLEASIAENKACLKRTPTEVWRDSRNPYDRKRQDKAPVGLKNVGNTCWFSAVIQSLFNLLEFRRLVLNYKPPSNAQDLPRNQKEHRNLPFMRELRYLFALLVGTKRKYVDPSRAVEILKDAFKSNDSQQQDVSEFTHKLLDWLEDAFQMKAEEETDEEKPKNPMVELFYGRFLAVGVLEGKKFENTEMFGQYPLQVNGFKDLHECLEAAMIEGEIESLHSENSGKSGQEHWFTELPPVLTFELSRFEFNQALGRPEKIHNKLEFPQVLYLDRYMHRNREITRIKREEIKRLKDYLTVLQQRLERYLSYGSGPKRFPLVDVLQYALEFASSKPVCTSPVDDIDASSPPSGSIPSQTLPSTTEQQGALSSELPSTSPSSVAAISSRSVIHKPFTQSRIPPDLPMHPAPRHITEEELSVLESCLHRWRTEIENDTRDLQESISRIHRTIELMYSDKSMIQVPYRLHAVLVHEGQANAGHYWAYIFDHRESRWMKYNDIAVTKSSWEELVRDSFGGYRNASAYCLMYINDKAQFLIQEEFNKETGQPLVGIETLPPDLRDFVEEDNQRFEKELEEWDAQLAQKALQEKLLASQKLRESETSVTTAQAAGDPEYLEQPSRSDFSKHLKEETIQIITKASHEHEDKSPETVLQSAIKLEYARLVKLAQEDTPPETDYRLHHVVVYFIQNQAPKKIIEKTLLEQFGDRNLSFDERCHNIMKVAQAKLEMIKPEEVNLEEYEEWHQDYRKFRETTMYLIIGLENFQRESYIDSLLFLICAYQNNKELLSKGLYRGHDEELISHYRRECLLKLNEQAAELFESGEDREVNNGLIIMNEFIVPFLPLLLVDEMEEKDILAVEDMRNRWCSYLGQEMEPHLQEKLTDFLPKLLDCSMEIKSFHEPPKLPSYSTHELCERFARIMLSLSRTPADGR
Method in brief: as §1

USP28 = biological target: T4, USP28 (UniProt Q96RU2)
T4 sequence (whole entry): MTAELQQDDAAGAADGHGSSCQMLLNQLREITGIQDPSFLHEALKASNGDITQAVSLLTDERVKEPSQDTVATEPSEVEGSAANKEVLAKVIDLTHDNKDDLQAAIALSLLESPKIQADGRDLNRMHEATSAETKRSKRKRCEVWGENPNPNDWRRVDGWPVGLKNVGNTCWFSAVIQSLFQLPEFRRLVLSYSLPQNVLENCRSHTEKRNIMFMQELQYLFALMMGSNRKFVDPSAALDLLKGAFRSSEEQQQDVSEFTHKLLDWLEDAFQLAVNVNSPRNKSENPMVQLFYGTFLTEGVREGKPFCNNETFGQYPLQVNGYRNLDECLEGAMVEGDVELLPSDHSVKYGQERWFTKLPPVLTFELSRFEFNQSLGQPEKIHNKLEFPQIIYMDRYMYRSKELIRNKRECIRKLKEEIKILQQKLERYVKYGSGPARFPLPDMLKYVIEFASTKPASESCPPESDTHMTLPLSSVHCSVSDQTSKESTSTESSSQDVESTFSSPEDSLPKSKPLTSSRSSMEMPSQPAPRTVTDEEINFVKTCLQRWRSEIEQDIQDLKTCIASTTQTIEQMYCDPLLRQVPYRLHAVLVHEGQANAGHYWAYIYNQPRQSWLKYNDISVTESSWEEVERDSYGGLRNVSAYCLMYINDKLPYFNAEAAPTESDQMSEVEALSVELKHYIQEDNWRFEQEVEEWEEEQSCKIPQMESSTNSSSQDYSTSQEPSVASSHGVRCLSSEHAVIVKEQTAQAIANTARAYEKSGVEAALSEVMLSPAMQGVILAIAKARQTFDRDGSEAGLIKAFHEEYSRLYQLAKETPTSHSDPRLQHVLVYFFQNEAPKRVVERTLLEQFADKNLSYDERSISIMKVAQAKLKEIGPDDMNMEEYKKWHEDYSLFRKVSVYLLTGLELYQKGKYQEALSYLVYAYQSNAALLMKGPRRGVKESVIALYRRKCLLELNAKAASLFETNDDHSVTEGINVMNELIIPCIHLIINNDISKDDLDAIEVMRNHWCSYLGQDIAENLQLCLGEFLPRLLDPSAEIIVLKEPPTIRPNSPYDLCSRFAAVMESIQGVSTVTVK
Method in brief: as §1

Measured: log2 ratio of Biotin-Ahx-Ub-VS probe labelling

Chain of USP24 (Q9UPU5 whole entry): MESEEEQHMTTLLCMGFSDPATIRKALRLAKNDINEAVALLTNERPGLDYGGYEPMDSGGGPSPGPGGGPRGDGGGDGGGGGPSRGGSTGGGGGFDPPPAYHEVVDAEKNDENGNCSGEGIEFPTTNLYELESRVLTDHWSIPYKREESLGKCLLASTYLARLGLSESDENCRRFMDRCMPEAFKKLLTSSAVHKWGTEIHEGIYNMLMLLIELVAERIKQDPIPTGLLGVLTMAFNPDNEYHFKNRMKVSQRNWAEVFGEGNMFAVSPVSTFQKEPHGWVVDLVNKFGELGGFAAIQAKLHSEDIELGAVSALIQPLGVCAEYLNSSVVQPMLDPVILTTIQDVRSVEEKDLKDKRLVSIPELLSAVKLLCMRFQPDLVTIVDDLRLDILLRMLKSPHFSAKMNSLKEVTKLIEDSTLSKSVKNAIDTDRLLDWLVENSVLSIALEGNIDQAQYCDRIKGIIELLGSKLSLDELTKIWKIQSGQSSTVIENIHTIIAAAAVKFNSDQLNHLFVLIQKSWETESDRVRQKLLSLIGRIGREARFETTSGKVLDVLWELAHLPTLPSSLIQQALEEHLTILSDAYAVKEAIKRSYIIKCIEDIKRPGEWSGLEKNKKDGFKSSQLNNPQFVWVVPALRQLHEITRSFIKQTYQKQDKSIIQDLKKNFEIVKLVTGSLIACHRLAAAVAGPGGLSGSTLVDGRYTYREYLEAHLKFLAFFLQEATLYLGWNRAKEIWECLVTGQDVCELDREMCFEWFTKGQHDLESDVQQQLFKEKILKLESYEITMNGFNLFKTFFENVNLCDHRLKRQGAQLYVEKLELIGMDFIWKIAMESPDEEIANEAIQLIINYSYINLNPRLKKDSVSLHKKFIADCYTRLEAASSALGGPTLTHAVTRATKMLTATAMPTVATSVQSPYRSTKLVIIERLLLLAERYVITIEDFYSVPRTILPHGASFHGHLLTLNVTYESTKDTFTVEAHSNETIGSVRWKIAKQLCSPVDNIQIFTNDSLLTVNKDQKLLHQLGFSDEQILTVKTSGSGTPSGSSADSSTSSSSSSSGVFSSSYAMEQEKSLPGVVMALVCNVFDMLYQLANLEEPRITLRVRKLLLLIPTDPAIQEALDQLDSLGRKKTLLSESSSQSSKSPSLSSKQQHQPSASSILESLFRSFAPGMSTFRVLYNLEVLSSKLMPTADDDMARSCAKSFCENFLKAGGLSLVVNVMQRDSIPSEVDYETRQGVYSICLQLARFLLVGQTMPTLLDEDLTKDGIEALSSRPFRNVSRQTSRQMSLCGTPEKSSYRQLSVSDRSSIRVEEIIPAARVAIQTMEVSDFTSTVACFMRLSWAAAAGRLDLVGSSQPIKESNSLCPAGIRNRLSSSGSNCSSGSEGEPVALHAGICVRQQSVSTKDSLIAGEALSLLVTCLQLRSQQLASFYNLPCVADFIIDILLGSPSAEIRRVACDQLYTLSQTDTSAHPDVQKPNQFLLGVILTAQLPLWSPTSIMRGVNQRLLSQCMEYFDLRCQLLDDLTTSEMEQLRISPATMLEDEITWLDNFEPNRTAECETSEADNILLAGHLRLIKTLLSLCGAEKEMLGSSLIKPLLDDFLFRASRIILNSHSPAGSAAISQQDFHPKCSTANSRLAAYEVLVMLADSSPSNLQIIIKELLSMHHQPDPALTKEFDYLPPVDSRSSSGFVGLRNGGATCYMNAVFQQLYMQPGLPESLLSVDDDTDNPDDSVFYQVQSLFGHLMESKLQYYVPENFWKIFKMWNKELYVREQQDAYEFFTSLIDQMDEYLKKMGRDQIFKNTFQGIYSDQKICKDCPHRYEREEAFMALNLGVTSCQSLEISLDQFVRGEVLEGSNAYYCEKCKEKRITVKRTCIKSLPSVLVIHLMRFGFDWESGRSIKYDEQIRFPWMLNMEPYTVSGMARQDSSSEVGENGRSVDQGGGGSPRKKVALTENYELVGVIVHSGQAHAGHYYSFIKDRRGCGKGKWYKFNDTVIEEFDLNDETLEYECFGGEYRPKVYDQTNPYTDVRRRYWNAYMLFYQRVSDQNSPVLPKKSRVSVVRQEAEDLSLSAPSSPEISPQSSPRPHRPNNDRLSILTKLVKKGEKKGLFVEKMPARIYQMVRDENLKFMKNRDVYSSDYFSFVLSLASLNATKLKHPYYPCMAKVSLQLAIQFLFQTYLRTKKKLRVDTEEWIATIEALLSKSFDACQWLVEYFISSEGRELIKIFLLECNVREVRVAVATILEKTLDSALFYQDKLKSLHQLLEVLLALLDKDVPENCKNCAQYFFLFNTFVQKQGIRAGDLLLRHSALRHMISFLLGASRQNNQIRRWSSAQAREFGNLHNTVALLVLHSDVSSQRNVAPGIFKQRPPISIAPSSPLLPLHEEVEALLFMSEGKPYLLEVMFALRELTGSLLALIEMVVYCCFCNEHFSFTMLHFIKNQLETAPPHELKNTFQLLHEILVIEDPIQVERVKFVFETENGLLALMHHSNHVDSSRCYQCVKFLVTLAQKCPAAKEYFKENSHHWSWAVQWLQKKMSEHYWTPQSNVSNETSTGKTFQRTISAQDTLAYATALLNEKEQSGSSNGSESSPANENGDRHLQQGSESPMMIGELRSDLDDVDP

C#Cc1cccc(NC(=O)CCl)c1
inactive: USP19 -0.38 | USP22 -0.379 | USP24 -0.837 | USP25 -0.804 | USP28 -0.906
